Measurements published in the supplement of paper PMC10849652.
The full data set covers some 8,800 targets. This sample favours those with a hit. About 0.5% of all pairs of compound and target were hits.

Experiments:
Experiment in all cases: log2 fold change, soluble protein after heating vs DMSO (PISA); higher = thermal stabilisation; K562 lysate, 10 uM; active = over 0.2 and 3.5 SD of the protein, either way, in both replicates (recomputed)
[1] = compound: C1=CC=C(C=C1)[C@H](COC2=CC3=C(C=C2)NC(=O)N3)NC(=O)C4=CC=CN(C4=O)CC5=CC(=C(C=C5)F)F
In short: (§1)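 Pellets of K562 cells were dounce-homogenised in PBS pH 7.4 with 1 mM MgCl2, and the crude extract was held at 1 mg/mL protein for a 30 min treatment with 10 μM compound. Aliquots were heated for 3 min over 48°C-58°C and pooled before NP-40 was added to 0.5% at 4°C. The supernatant from 21,000xg for 90 min was quantified by TMTpro 16plex LC-MS/MS with channel sums equalised. Values are reported from duplicates as log-two fold change in thermal stability relative to solvent controls.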

[2] = compound: CC1=C(SC2=C1C(=N[C@H](C3=NN=C(N32)C)CC(=O)N)C4=CC=C(C=C4)Cl)C
In short: as §1

[3] = compound: CC1=C2C(=CC=C1)N=C(N(C2=O)C3=CC=CC=C3C)CN4C=NC5=C(N=CN=C54)N
In short: as §1

[4] = compound: Cc1sc2c(c1C)C(c1ccc(Cl)cc1)=N[C@@H](CC(=O)OC(C)(C)C)c1nnc(C)n1-2
In short: as §1

[5] = compound: c1ccc([C@@H]2C[C@H]2NC2CCNCC2)cc1
In short: as §1

Measured: log2 fold change

TRAPPC10 (UniProt P48553)
inactive: [1] -0.014 | [2] -0.015 | [3] 0.033 | [4] -0.004 | [5] -0.012

TCP11L1 (UniProt Q9NUJ3)
Chain of UniProt Q9NUJ3 (Q9NUJ3 whole entry, looked up): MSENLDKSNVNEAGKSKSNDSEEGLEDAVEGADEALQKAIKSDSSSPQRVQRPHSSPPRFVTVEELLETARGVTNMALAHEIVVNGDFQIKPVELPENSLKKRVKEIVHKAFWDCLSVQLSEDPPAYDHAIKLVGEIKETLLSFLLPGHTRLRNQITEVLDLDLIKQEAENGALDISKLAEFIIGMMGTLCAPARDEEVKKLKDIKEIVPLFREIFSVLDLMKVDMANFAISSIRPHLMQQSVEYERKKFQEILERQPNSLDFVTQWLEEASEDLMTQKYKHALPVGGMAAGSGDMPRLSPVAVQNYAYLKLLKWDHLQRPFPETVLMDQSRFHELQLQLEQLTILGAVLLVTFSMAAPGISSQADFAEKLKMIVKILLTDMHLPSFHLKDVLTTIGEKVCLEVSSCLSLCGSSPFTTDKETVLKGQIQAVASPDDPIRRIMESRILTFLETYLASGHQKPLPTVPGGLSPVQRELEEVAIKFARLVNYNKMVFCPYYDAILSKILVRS
inactive: [1] -0.023 | [2] -0.031 | [3] -0.02 | [4] -0.021 | [5] -0.095

TUBA4A (UniProt P68366)
inactive: [1] -0.068 | [2] 0.013 | [3] 0.03 | [4] -0.024 | [5] 0.019

TRAPPC12 (UniProt Q8WVT3)
Chain of UniProt Q8WVT3 (Q8WVT3 whole entry, looked up): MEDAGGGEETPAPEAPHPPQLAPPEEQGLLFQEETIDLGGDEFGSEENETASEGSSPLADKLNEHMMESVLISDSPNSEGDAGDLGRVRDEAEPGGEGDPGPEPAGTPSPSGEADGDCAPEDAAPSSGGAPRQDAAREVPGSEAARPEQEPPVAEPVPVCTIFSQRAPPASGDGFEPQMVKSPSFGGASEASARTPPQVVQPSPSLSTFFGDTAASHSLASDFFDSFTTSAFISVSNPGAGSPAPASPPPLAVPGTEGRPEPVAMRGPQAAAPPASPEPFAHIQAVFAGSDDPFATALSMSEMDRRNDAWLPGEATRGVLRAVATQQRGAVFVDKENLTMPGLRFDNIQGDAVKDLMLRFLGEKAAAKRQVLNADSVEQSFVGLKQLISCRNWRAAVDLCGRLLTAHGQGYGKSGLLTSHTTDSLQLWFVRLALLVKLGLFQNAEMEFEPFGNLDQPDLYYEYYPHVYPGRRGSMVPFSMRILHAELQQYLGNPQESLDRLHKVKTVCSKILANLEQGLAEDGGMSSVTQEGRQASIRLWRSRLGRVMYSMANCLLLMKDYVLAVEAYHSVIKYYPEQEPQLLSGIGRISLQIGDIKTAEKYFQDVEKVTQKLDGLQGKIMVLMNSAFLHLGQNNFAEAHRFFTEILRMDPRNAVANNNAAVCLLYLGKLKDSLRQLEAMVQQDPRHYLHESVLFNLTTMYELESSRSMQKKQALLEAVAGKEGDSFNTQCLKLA
inactive: [1] 0.005 | [2] -0.016 | [3] -0.023 | [4] 0.003 | [5] 0.015

THADA (UniProt Q6YHU6)
inactive: [1] -0.028 | [2] -0.016 | [3] 0.069 | [4] 0.007 | [5] 0.028

UBE2D1 (UniProt P51668)
inactive: [1] 0.056 | [2] 0.066 | [3] 0.02 | [4] -0.082 | [5] 0.016

TTLL12 (UniProt Q14166)
inactive: [1] -0.004 | [2] 0.013 | [3] 0.011 | [4] 0.015 | [5] 0.033

TRAPPC6A isoform 2 (UniProt O75865)
Chain of UniProt O75865 (O75865 whole entry, looked up): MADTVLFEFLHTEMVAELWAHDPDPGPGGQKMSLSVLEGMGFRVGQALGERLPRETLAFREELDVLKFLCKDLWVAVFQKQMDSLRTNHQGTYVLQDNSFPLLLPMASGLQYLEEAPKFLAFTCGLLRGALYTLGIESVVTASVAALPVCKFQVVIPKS
inactive: [1] 0.025 | [2] 0.046 | [3] -0.043 | [4] -0.003 | [5] 0.014

TNIK (UniProt C9J338)
inactive: [1] -0.028 | [2] 0.067 | [3] 0.135 | [4] -0.225 | [5] -0.375

TPP2 (UniProt Q5VZU9)
inactive: [1] 0.004 | [2] -0.117 | [3] 0.001 | [4] 0.034 | [5] -0.08

TLK1 isoform 2 (UniProt Q9UKI8)
Chain of UniProt Q9UKI8 (Q9UKI8 whole entry, looked up): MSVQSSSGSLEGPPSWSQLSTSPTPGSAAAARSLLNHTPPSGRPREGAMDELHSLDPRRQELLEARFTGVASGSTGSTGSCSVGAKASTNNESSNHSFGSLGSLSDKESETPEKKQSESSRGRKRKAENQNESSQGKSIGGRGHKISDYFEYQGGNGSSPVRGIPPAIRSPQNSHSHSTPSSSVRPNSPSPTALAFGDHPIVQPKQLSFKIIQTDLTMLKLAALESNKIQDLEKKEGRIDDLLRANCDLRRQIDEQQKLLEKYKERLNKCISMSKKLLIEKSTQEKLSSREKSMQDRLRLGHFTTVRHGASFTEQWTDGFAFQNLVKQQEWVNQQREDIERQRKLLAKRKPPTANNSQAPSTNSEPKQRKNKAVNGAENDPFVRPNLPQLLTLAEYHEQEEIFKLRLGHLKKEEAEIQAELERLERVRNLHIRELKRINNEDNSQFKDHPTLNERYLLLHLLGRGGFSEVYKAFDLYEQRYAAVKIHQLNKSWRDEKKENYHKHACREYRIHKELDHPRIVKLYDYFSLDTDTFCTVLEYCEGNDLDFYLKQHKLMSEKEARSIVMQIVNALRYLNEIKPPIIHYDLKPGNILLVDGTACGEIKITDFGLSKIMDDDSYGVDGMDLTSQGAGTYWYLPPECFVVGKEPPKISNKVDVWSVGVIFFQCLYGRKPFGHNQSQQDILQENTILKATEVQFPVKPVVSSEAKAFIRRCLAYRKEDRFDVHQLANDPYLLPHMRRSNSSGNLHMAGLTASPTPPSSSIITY
inactive: [1] 0.005 | [2] -0.02 | [3] -0.026 | [4] -0.025 | [5] -0.072

TGOLN2 isoform 7 (UniProt O43493)
inactive: [1] 0.065 | [2] -0.029 | [3] -0.015 | [4] -0.017 | [5] -0.069

TJP1 (UniProt G3V1L9)
inactive: [1] -0.025 | [2] -0.014 | [3] 0.127 | [4] 0.009 | [5] -0.007

TUBA1C (UniProt Q9BQE3)
Chain of UniProt Q9BQE3 (Q9BQE3 whole entry, looked up): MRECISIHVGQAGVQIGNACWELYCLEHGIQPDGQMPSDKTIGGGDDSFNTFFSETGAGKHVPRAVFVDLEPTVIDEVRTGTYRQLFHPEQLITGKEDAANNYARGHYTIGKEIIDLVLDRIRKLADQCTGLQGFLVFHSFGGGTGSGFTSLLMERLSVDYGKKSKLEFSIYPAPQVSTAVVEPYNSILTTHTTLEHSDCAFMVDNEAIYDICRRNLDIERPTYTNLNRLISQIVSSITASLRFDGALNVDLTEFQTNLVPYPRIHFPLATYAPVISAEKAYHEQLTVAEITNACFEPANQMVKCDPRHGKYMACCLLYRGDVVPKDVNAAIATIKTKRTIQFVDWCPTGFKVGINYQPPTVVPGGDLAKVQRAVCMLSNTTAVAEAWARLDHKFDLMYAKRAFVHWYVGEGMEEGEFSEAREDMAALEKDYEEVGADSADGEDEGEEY
inactive: [1] 0.043 | [2] 0.03 | [3] 0.023 | [4] 0.003 | [5] -0.006

TTK (UniProt P33981)
Chain of UniProt P33981 (P33981 whole entry, looked up): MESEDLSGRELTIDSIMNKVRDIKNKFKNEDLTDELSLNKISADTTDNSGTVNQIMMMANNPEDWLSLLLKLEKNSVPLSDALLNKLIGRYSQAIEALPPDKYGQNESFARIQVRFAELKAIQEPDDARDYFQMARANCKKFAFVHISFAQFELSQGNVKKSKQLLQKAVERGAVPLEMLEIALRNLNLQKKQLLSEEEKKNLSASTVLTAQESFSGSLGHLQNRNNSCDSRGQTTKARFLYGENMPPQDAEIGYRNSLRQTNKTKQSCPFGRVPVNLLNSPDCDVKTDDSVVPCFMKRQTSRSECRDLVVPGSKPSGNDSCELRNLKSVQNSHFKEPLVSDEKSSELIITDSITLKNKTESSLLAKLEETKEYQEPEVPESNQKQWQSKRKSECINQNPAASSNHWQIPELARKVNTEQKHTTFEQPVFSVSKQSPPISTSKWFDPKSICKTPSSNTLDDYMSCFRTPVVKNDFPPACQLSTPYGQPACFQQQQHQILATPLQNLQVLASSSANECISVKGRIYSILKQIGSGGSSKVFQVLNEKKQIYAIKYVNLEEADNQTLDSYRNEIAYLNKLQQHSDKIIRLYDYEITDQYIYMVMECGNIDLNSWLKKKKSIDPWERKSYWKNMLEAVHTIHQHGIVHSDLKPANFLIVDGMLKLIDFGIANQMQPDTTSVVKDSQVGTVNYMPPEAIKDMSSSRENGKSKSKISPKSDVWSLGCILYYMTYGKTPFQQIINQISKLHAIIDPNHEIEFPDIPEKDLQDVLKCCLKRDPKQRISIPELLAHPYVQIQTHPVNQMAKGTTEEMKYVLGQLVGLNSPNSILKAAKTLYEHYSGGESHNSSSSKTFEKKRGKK
inactive: [1] -0.016 | [2] -0.003 | [3] 0.068 | [4] 0.02 | [5] 0.003

TERF2IP (UniProt Q9NYB0)
inactive: [1] 0.023 | [2] -0.006 | [3] -0.077 | [4] -0.03 | [5] 0.116

TMOD1 (UniProt P28289)
inactive: [1] -0.003 | [2] 0.021 | [3] 0.043 | [4] 0.017 | [5] 0.002

TTC12 isoform 2 (UniProt Q9H892)
Chain of UniProt Q9H892 (Q9H892 whole entry, looked up): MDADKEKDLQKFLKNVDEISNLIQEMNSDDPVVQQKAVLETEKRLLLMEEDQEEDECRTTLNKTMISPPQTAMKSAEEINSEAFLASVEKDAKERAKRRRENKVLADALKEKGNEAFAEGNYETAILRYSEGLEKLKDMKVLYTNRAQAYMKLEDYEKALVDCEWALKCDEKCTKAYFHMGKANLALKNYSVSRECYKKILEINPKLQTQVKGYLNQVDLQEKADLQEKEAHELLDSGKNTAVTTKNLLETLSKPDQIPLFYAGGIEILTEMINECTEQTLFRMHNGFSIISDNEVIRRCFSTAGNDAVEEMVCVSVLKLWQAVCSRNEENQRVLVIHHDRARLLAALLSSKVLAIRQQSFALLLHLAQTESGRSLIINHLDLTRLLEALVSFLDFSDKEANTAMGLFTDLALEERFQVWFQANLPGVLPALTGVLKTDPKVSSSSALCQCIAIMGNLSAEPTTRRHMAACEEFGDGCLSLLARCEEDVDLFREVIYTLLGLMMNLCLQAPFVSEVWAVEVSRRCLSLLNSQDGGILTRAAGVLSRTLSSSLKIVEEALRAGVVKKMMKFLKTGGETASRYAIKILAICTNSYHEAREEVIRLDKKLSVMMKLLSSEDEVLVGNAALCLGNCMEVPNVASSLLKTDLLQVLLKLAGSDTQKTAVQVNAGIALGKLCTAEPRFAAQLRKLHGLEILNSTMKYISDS
inactive: [1] -0.123 | [2] -0.131 | [3] 0.033 | [4] 0.044 | [5] 0.058

TUBB3 (UniProt Q13509)
inactive: [1] 0.014 | [2] -0.005 | [3] 0.008 | [4] 0.008 | [5] 0.01

TPST2 (UniProt O60704)
inactive: [1] -0.034 | [2] 0.021 | [3] -0.028 | [4] -0.054 | [5] -0.384

TIMM44 (UniProt O43615)
Chain of UniProt O43615 (O43615 whole entry, looked up): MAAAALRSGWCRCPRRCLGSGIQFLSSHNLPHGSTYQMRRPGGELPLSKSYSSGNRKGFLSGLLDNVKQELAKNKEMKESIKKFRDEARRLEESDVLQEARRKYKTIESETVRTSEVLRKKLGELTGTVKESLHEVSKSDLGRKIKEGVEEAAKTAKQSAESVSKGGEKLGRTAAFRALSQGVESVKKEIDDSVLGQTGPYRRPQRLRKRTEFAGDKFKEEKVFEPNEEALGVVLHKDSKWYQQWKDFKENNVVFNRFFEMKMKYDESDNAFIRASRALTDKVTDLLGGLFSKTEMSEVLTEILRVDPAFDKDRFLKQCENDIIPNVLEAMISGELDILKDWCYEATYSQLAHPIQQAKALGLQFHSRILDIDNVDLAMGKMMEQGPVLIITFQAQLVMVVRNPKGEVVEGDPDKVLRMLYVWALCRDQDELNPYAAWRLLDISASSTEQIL
inactive: [1] -0.062 | [2] 0 | [3] 0.034 | [4] -0.035 | [5] -0.003

TPM3 isoform 2 (UniProt P06753)
Chain of UniProt P06753 (P06753 whole entry, looked up): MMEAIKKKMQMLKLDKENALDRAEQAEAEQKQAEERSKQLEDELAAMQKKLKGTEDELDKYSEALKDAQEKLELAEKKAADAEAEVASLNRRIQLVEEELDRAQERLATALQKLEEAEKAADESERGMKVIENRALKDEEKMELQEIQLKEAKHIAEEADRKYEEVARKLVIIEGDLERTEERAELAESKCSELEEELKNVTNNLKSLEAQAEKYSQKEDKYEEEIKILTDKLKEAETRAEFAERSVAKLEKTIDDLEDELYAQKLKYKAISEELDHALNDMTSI
inactive: [1] -0.02 | [2] 0.01 | [3] -0.025 | [4] -0.009 | [5] 0.056

TRIM25 (UniProt Q14258)
inactive: [1] 0.047 | [2] 0.001 | [3] 0.001 | [4] 0.013 | [5] 0.044

TUBE1 (UniProt Q9UJT0)
inactive: [1] -0.019 | [2] 0.003 | [3] 0.019 | [4] -0.064 | [5] 0.107
